Test results published in PubChem BioAssay (NCATS).
Inconclusive results are not listed. Activity calls are given as the source filed them. The call rests on the fitted dose curve; in most records, active means well fitted curve in the direction sought with a large enough effect; inconclusive means small, poorly fitted or top-dose-only effect, or another doubt; inactive means no such curve, though single readings can be large; an effect the other way counts as inactive or inconclusive.

Tests used:
[1] = A2780 Cisplatin Sensitive Ovarian Cancer Cell Toxicity qHTS against the NCATS CANVASS Library (AID 1347353); conditions: A2780 ovarian cancer viability, ATPLite luminescence, 72 h; further: potency means the concentration at half of the fitted maximal effect; nearly all actives have a fitted effect of over 60% in size
Excerpt: Natural products and their derivatives continue to be wellsprings of nascent therapeutic potential. However, many laboratories have limited resources for biological evaluation, leaving their previously isolated or synthesized compounds largely or completely untested. To address this issue, the Canvass library of natural products was assembled (https://tripod.nih.gov/canvass), in collaboration with academic and industry researchers, for quantitative high-throughput screening (qHTS) across a diverse set of cell-based and biochemical assays. The pure (>85% purity by liquid chromatography/mass spectrometry [LC/MS]) Canvass library of 346 natural products were submitted by 45 academic laboratories and companies around the world. We collected pure natural products to circumvent deconvolution and structure elucidation due to time and resource limitations. The library was formatted into 1536-well plates and evaluated in 50 qHTS (in an 11-pnt concentration series) bioassays with broad scope of disease-relevant mechanisms. The resulting data set from 50 different assays was then systematically analyzed to identify overall trends and specific natural products with interesting biological activities. […]
Cancer Cell Toxicity protocol 1. […] Luminescence signal was acquired via the ViewLux plate reader (PerkinElmer) using a clear filter, 2 second exposure and 2x binning settings.

[2] = UWB1.289-WTBRCA1 Cancer Cell Toxicity qHTS against the NCATS CANVASS Library (AID 1347354); conditions: UWB1.289-WTBRCA1 viability, CellTiter-Glo luminescence, 72 h; further: potency means the concentration at half of the fitted maximal effect
Method in brief: (§1)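 First, 1000 cells go into each well and rest for 4 hours. Next, an 11-point dilution range is pinned in. Plates then incubate 72 hours before CellTiter-Glo addition and luminescence reading.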

[3] = HEK-293 Cancer Cell Toxicity qHTS against the NCATS CANVASS Library (AID 1347355); conditions: HEK-293 viability, CellTiter-Glo luminescence, 72 h; further: potency means the concentration at half of the fitted maximal effect; nearly all actives have a fitted effect of over 65% in size
Method in brief: as §1

[4] = molecular target: Luciferin 4-monooxygenase (Photinus pyralis) (UniProt P08659); assay: Firefly luciferase counterscreen qHTS: Assay Interference Panel against the NCATS CANVASS Library (AID 1347363); conditions: purified firefly luciferase, luminescence inhibition, 5 min; series mostly up to 57.5 µM
Excerpt: Natural products and their derivatives continue to be wellsprings of nascent therapeutic potential. However, many laboratories have limited resources for biological evaluation, leaving their previously isolated or synthesized compounds largely or completely untested. To address this issue, the Canvass library of natural products was assembled (https://tripod.nih.gov/canvass), in collaboration with academic and industry researchers, for quantitative high-throughput screening (qHTS) across a diverse set of cell-based and biochemical assays. The pure (>85% purity by liquid chromatography/mass spectrometry [LC/MS]) Canvass library of 346 natural products were submitted by 45 academic laboratories and companies around the world. […] The library was formatted into 1536-well plates and evaluated in 50 qHTS (in an 11-pnt concentration series) bioassays with broad scope of disease-relevant mechanisms. The resulting data set from 50 different assays was then systematically analyzed to identify overall trends and specific natural products with interesting biological activities. […] The assay measures the relative levels of luminescence, to identify compounds that inhibit the activity of luciferase. […]
Luciferase Interference counterscreen protocol 1. […] Luminescence signal was acquired via the ViewLux plate reader (PerkinElmer) using a clear emission filter and a 2 second exposure, 2x binning settings.

[5] = KB-8-5-11 Cancer Cell Toxicity qHTS against the NCATS CANVASS Library (AID 1347364); conditions: KB-8-5-11 MDR cells viability, CellTiter-Glo, 72 h; further: potency means the concentration at half of the fitted maximal effect; nearly all actives have a fitted effect of over 75% in size
Method in brief: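 Terse: KB-8-5-11, 500 cells/well, 72 hr, 37C/5% CO2, 11-pt titration, CellTiter-Glo readout; confirmatory runs ± 1uM tariquidar in medium.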

[6] = KB-3-1 Cancer Cell Toxicity qHTS against the NCATS CANVASS Library (AID 1347366); conditions: KB-3-1 viability, CellTiter-Glo luminescence, 72 h; further: potency means the concentration at half of the fitted maximal effect; nearly all actives have a fitted effect of over 75% in size
Method in brief: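 KB-3-1 cells (500/well) in DMEM with 10% FBS were exposed to compounds for 72 h at 37C. Viability was read by CellTiter-Glo luminescence.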

[7] = qHTS for ATAD5 Agonist screened against the NCATS CANVASS Library (AID 1347367); conditions: HEK293T ATAD5-luciferase reporter, luminescence, 16 h; series mostly up to 46.1 µM;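 further: luciferase reporter driven by ATAD5 which rises upon DNA damage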
Method in brief: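 Luciferase reporter under ATAD5 control, stably integrated in HEK293T cells (2000/well). Compounds (11 points) incubated 16 h at 37C; viability read first by CellTiter-Fluor, then luminescence reporting ATAD5 activation. MMS positive control.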

[8] = qHTS for ATAD5 Antagonist screened against the NCATS CANVASS Library (AID 1347370); conditions: HEK293T-ATAD5-luc, 5-FUrd stimulated, luminescence, 16 h; further: potency means the concentration at half of the fitted maximal effect; nearly all actives have a fitted effect of over 65% in size
Method in brief: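 Compounds (11-point) co-dosed with 10 µM 5-FUrd for 16 h at 37 °C onto HEK293T-ATAD5 luciferase reporter cells. Viability measured by CellTiter-Fluor fluorescence, then ATAD5 reporter signal by luminescence.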

[9] = molecular target: Nuclear receptor subfamily 1 group I member 3 (Homo sapiens) (UniProt Q14994); assay: qHTS for Constitutive Androstane Receptor (CAR) Agonist screened against the NCATS CANVASS Library (AID 1347373); conditions: HepG2-hCAR-CYP2B6 luciferase reporter, ONE-Glo luminescence; series mostly up to 46.1 µM;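 further: every well also contained 1.5 µM PK11195 alongside the test compound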
Method in brief: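 Cells were plated and allowed to attach for 4hr, then dosed with compound in an 11-point series alongside 1.5uM PK11195. After 24hr at 37C, viability was measured fluorometrically and CAR-driven CYP2B6 reporter luminescence was recorded.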

[10] = 10-beta competent E. coli microbial cell viability qHTS against the NCATS CANVASS Library (AID 1347376); conditions: E. coli 10-beta viability, BacTiter-Glo ATP luminescence, overnight; series mostly up to 46.1 µM
Method in brief: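 Bacterial suspension diluted to 0.2 OD was dosed with compounds, 11-point series, then held overnight at 37C. BacTiter-Glo reagent was added, and after 20 min at room temperature ATP-dependent luminescence was measured.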

Measured: Potency

Luciferin 4-monooxygenase (Photinus pyralis), sequence (P08659 whole entry, looked up): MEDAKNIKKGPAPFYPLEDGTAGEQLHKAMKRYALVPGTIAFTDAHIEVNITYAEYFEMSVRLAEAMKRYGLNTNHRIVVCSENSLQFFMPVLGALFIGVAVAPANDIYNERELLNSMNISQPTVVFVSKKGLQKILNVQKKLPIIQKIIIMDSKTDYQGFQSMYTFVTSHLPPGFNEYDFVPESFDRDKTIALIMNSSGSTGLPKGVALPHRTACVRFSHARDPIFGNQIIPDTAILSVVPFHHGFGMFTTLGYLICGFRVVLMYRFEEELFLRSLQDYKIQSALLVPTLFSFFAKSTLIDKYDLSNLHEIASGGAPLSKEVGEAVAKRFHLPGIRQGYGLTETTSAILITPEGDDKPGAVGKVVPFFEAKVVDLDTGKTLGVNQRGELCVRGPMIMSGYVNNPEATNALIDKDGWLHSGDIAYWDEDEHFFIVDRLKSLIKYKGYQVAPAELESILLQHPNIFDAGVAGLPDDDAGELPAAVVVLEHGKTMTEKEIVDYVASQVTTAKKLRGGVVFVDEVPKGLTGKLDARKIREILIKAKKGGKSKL
Nuclear receptor subfamily 1 group I member 3 (Homo sapiens), sequence (Q14994 whole entry, looked up): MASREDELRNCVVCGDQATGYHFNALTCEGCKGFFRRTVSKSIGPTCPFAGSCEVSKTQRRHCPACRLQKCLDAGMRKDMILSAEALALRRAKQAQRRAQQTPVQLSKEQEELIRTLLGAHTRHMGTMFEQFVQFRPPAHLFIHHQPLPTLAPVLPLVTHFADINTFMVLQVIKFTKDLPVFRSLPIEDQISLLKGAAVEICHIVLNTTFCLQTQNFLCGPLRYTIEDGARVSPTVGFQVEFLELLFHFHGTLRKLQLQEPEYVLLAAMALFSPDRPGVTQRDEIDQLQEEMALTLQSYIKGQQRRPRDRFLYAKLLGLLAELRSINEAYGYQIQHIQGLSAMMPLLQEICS

CC(C)CC(=O)c1c(O)cc2c(c1O)C(CC(C)C)C1=C(O2)C(C)(C)C(=O)C(C)(C)C1=O (stereo not given)
active: [1] 16.6 µM | [2] 18.8 µM | [3] 20.9 µM | [5] 16.6 µM | [6] 26.4 µM | [8] 20.9 µM
inactive: [4] | [7] | [9] | [10]
